# Source: PubChem BioAssay (NCATS)
# Results filed as inconclusive are left out. A call without a number means that no potency is given here. Active and inactive are the calls of the source. Unless noted, calls come from the whole dose curve; as a rule, active = well fitted curve in the direction sought with a large enough effect; inconclusive = small, poorly fitted or top-dose-only effect, or another doubt; inactive = no such curve, though single readings can be large; an effect the other way counts as inactive or inconclusive.
# Tests used:
# [1] = biological target: Chromobox protein homolog 1 (Homo sapiens) (UniProt P83916); assay: qHTS Validation Assay for Inhibitors of HP1-beta Chromodomain Interactions with Methylated Histone Tails (AID 488953); note: nearly all actives have a fitted effect of over 50% in size; note: potency is the fitted concentration of half-maximal effect
# Method in brief: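 Disruption of preformed HP1-beta:H3K9me3 peptide complexes (both 50 nM, PBS pH 7.4 with 0.01% Tween-20) is measured by AlphaScreen after 30 min compound exposure at room temperature, using streptavidin donor and nickel chelate acceptor beads at 10 ug/mL final.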
# [2] = biological target: Methanococcus maripaludis chaperonin (MmCpn) (UniProt Q6LX38); assay: High-Throughput Screening for Modulators of Cytosolic Chaperonin Activity: MmCpn Primary Screen (AID 488978)
# Method in brief: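 HTRF readout (320 nm excitation, 590/665 nm emission) of ADP generated by 50 nM MmCpn hydrolysing 30 uM ATP during 10 min at 37C; compound preincubated 5 min RT.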
# [3] = biological target: Transient receptor potential cation channel subfamily V member 1 (Homo sapiens) (UniProt Q8NER1); assay: HTS Assay for Compounds that Act as Enhancers of the Vanilloid Receptor 1 (AID 488979)
# Method in brief: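 TRPV1 cells loaded with Fluo-8 calcium dye; compound added and Ca2+ signal (ex 480/em 520 nm) followed 3 min, then capsaicin at EC20 added and read 2 more min to detect enhancement.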
# [4] = biological target: Thyrotropin receptor (Homo sapiens) (UniProt P16473); assay: qHTS Assay for Antagonists of the Thyroid Stimulating Hormone Receptor (AID 488980); note: series mostly up to about 58 µM
# Method in brief: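 Inhibition of TSH-stimulated cAMP accumulation was quantified by homogeneous time-resolved FRET in TSHR-transfected HEK293 cells. Agonist: TSH, 4 nM final (EC80).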
# [5] = biological target: D(1A) dopamine receptor (Homo sapiens) (UniProt P21728); assay: HTS Assay for Allosteric Agonists of the Human D1 Dopamine Receptor: Primary Screen for Agonists (AID 488981); note: potency is the fitted concentration of half-maximal effect
# Method in brief: (§1)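 Tetracycline-induced HEK293 Trex D1 cells with forced coupling to calcium, loaded with no-wash calcium dye; kinetic fluorescence read 180 s after compound addition for agonism, then a further 180 s after an EC20 dopamine challenge for potentiation.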
# [6] = biological target: D(1A) dopamine receptor (Homo sapiens) (UniProt P21728); assay: HTS Assay for Allosteric Agonists of the Human D1 Dopamine Receptor: Primary Screen for Potentiators (AID 488982)
# Method in brief: as §1
# [7] = biological target: D(1A) dopamine receptor (Homo sapiens) (UniProt P21728); assay: HTS Assay for Allosteric Agonists of the Human D1 Dopamine Receptor: Primary Screen for Antagonists (AID 488983);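 note: calcium flux response to an EC80 dopamine challenge measured with no-wash dye; nearly all actives have a fitted effect of over 65% in size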
# Method in brief: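 Kinetic fluorescence at 1 cycle/sec tracked intracellular calcium in force-coupled, tetracycline-inducible HEK293 T-REx D1 cells. Loss of response to an EC80 dopamine dose, given 180 s after compound, marked antagonists.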
# [8] = Validation screen for small molecules that induce genotoxicity in human embryonic kidney (HEK293T) cells expressing luciferase-tagged ELG1 (AID 493106)
# Method in brief: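 Cells were dispensed at 2,000 per well, then 23 nL compound or DMSO was pinned in. After 16 hr at 37 °C and 5% CO2, ONE-Glo reagent was added. Luciferase activity was measured following 30 min at room temperature.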
# [9] = biological target: ATPase family AAA domain-containing protein 5 (Homo sapiens) (UniProt Q96QE3); assay: Validation screen for small molecules that inhibit ELG1-dependent DNA repair in human embryonic kidney (HEK293T) cells expressing luciferase-tagged ELG1 (AID 493107); note: nearly all actives have a fitted effect of over 70% in size; note: potency is the fitted concentration of half-maximal effect
# Method in brief: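 Cells are dispensed in 1536-well format, then 5-fluorouridine and compound are pinned in. After a 16 hr incubation at 37 °C and 5% CO2, ONE-Glo is added and luciferase measured on a CCD imager.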
# [10] = biological target: Thyrotropin-releasing hormone receptor (Homo sapiens) (UniProt P34981); assay: qHTS for Small Molecule Agonists and Allosteric Enhancers of Human TRH Receptor: Validation Screen for Agonists (AID 493127;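 active = calcium activation more than 3 SD above the typical response in the agonist read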;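 note: intracellular calcium rise by fluo-8 fluorescence before TRH EC20 addition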); conditions: TRH receptor agonist cell assay; at 2 µM; stronger effect = higher value
# Method in brief: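 Compounds are added by online pintool to dye-loaded TRHR cells while fluorescence is recorded every second. A rise in calcium signal during the agonist read marks activation; a later 10 nM TRH addition (EC20) serves the separate enhancer mode.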
# [11] = Nrf2 qHTS screen for inhibitors: Validation (AID 493153; active = well fitted inhibition curve with a large enough effect in the main read-out, with a control signal flat, not every such curve was filed as active; note: potency is the fitted concentration of half-maximal effect); conditions: Potency: luciferase luminescence; viability change: measured here: cytotoxicity max response
# Method in brief: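 A549 ARE_Fluc, 5% FBS OPTI-MEM; cpd titration, 18-24 h, 37°C/5% CO2. Read 1: CellTiter-Fluor (Ex 405/Em 525), cytotox. Read 2: luciferase lum, Nrf2 activity.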
# [12] = qHTS for Inhibitors of Cell Surface uPA Generation: Validation Assay (AID 493164);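 note: RAW 264.7 macrophage cells exposed to compound for 18 h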
# Method in brief: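 ATP-Lite luminescence read-out: ATP remains high when uPA activity-dependent LF translocation into the cytoplasm is blocked. RAW 264.7 cells, 18 h compound exposure at 37 C; 7-point titration, 2.45 nM to 38.3 uM final.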
# [13] = biological target: Galactokinase (Homo sapiens) (UniProt P51570); assay: qHTS Validation Assay for Inhibitors of Human Galactokinase (GALK) (AID 493189)
# Method in brief: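 Enzyme activity is inferred from ATP consumption: human GALK phosphorylates galactose (100 uM) using 35 uM ATP for 1 h at room temperature, and luciferase-based Kinase-Glo Plus reports unconsumed ATP.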
# [14] = Validation screen for small molecules that induce DNA re-replication in SW480 colon adenocarcinoma cells (AID 504364); note: potency is the fitted concentration of half-maximal effect
# Method in brief: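 Image-based qHTS: compounds were incubated with SW480 cells for 48 hr, nuclei stained with Hoechst, and per-nucleus fluorescence intensity scanned to flag cells with excess DNA content.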
# [15] = biological target: Peptidyl-prolyl cis-trans isomerase NIMA-interacting 1 (Homo sapiens) (UniProt Q13526); assay: qHTS Validation Assay to Find Inhibitors of Pin1 (AID 504536; active = well fitted inhibition curve with a large enough effect in the polarisation, with a control signal flat, not every such curve was filed as active; the % refers to the polarisation)
# Method in brief: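 Fluorescence polarization competition: compounds (titration) displace HiFluor-488-labeled Pin1-1b peptide from Pin1 (0.3 uM final) in pH 7.5 HEPES buffer with DTT, 10 min at room temperature; %Activity normalized to no-enzyme wells, curves fitted.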
# [16] = biological target: Phosphoglycerate kinase, glycosomal (Trypanosoma brucei brucei) (UniProt P07378); assay: qHTS Validation Assay to Find Inhibitors of Phosphoglycerate Kinase (AID 504547)
# Method in brief: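 Compounds are pinned into the substrate/PGK mixture, and GAPDH (100nM final) is added to start the reaction by producing 1,3-BPG. After 60 minutes at room temperature, Kinase-Glo Plus is added and luminescence is measured 10 minutes later.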
# [17] = biological target: phosphoglycerate mutase (Leishmania major) (UniProt Q4Q090); assay: qHTS Validation Assay to Find Inhibitors of Phosphoglycerate Mutase (AID 504548); conditions: Potency: inhibition qHTS; note: series mostly up to about 58 µM
# Method in brief: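 Lm PGAM 1.25nM final; 100 mM TEA pH 7.6, 5 mM MgCl2, 0.01% Tween-20; 45 min RT; Kinase-GloPlus, 10 min; end-point luminescence. Enzyme-free wells as negative controls.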
# [18] = Inducers of the Endoplasmic Reticulum Stress Response (ERSR) in human glioma: Validation (AID 504836)
# Method in brief: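 Stably transfected U87-MG glioma cells carrying a GRP78-based luciferase sensor; 16 h compound incubation. Luminescence end-point read 10 min after Bright-Glo addition at room temperature.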
# [19] = biological target: ATP-dependent 6-phosphofructokinase (Trypanosoma brucei brucei) (UniProt O15648); assay: qHTS Assay to Find Inhibitors of T. brucei phosphofructokinase: hit validation (AID 492961);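 note: luminescence reports ADP formed as PFK phosphorylates fructose-6-phosphate with ATP; series mostly up to about 51 µM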
# Method in brief: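 Inhibition of parasite PFK is measured as reduced ADP formation, quantified via luciferase after ATP depletion. Assay used 0.1 mM ATP, 0.5 mM F6P, 1.25 nM enzyme, 45 min incubation.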
# Chain of Phosphoglycerate kinase, glycosomal (Trypanosoma brucei brucei) (P07378 whole entry, looked up): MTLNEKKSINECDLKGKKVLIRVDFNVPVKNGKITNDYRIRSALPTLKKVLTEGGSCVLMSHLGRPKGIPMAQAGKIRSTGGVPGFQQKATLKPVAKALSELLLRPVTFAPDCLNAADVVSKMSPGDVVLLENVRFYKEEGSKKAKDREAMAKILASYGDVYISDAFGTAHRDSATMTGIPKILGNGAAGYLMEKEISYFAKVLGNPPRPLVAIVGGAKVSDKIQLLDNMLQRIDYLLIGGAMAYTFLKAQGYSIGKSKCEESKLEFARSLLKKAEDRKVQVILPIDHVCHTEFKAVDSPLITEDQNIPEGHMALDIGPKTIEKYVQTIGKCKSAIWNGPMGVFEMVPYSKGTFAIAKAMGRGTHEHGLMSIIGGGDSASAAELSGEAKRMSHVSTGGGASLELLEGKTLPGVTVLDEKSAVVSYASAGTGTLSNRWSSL
# Chain of Methanococcus maripaludis chaperonin (MmCpn) (Q6LX38 1-543): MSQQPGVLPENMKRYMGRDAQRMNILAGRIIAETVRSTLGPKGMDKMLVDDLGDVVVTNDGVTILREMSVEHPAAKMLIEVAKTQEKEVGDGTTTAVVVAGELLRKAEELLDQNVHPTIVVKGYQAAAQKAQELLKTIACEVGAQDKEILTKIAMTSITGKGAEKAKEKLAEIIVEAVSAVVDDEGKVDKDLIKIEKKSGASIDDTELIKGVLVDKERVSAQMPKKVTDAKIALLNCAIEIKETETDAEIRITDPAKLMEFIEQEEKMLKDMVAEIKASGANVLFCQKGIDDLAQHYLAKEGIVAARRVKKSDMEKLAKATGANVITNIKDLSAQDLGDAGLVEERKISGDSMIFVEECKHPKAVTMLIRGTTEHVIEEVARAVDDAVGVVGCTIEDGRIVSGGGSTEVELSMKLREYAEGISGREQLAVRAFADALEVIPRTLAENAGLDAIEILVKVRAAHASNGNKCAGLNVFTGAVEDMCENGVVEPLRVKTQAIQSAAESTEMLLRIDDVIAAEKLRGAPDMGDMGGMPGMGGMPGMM
# Chain of phosphoglycerate mutase (Leishmania major) (Q4Q090 1-553): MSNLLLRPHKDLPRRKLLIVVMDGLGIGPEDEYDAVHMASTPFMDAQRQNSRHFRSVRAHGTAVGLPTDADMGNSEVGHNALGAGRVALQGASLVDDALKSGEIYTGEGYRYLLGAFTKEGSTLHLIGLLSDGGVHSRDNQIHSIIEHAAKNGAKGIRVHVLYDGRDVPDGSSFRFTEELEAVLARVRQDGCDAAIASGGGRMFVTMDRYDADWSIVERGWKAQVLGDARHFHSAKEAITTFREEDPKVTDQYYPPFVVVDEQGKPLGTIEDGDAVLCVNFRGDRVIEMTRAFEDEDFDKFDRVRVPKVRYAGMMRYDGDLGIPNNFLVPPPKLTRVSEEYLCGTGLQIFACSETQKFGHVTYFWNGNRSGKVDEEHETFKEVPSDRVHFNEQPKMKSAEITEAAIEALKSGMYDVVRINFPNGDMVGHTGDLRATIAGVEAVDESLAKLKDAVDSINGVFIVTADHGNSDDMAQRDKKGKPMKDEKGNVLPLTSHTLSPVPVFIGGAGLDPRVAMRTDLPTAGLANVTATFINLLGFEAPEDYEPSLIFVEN
# Chain of Galactokinase (Homo sapiens) (P51570 whole entry, looked up): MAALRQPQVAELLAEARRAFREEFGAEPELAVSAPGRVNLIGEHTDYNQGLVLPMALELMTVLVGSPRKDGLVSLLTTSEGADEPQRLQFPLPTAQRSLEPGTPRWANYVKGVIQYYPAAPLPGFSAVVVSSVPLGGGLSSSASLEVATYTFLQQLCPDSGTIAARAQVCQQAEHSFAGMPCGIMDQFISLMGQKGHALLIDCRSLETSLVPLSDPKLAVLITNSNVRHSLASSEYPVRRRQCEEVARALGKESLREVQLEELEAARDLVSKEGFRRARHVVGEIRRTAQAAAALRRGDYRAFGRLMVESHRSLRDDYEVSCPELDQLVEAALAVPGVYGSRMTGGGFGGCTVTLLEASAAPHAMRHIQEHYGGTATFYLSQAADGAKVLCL
# Chain of Chromobox protein homolog 1 (Homo sapiens) (P83916 whole entry, looked up): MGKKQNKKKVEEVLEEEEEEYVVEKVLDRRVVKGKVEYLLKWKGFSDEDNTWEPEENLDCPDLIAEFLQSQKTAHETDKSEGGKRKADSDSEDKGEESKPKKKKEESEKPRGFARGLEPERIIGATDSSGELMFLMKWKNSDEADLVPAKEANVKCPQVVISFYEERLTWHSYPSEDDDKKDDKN
# Chain of Transient receptor potential cation channel subfamily V member 1 (Homo sapiens) (Q8NER1 whole entry, looked up): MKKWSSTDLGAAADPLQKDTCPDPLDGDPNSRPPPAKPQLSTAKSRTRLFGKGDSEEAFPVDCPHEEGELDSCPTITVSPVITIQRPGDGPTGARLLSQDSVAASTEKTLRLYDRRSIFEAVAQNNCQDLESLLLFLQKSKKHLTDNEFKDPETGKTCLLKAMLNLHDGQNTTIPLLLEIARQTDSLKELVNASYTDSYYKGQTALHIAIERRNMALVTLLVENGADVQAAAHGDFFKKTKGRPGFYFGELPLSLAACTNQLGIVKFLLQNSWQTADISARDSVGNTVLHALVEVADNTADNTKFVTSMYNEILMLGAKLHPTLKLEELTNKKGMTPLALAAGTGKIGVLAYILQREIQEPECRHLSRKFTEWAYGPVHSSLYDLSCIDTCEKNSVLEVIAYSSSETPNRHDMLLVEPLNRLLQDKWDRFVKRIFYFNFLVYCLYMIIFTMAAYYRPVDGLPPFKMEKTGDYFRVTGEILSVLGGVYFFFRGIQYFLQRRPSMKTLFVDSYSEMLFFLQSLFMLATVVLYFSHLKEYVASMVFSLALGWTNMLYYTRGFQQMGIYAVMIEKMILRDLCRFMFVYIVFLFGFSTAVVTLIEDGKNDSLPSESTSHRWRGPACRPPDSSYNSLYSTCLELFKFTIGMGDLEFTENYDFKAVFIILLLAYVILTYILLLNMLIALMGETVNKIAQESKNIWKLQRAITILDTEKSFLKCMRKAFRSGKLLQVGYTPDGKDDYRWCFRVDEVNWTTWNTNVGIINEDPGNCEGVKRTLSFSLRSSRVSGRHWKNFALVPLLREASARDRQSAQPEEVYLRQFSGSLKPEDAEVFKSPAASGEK
# Chain of Thyrotropin receptor (Homo sapiens) (P16473 whole entry, looked up): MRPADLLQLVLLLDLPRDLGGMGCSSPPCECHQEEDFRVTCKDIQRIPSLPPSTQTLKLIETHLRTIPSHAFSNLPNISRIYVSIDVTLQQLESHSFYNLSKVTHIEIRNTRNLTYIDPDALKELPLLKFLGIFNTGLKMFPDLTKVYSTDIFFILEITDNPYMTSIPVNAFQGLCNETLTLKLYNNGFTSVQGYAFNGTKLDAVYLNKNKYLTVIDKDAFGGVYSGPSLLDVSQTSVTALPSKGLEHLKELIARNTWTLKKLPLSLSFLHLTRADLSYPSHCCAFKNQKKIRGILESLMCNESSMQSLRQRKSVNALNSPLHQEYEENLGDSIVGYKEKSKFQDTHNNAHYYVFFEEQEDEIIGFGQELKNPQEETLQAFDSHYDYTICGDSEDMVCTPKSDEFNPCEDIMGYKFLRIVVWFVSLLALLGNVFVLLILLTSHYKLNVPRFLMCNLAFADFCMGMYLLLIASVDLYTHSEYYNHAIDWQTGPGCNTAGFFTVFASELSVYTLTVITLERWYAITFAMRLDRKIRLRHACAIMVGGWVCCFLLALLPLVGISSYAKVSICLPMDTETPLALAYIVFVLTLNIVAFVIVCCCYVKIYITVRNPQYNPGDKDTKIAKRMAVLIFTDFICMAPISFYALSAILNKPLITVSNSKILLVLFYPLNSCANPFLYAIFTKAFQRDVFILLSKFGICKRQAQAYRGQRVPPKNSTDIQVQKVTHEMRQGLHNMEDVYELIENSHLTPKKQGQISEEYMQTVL
# Chain of Peptidyl-prolyl cis-trans isomerase NIMA-interacting 1 (Homo sapiens) (Q13526 whole entry, looked up): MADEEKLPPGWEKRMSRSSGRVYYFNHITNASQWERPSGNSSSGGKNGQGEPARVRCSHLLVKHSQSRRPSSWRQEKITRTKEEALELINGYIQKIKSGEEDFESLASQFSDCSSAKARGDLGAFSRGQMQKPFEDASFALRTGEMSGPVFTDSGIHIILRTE
# Chain of D(1A) dopamine receptor (Homo sapiens) (P21728 whole entry, looked up): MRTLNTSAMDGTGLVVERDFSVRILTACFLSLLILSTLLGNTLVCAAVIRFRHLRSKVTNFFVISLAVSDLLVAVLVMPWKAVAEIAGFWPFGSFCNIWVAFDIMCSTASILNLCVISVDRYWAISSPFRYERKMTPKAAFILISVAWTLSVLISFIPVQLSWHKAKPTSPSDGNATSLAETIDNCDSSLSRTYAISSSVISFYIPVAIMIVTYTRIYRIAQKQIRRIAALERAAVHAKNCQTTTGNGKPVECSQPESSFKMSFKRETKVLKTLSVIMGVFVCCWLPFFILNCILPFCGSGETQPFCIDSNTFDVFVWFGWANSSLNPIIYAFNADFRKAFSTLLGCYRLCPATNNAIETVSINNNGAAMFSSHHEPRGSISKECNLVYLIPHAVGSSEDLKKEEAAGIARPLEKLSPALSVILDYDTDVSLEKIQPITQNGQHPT
# Chain of Thyrotropin-releasing hormone receptor (Homo sapiens) (P34981 whole entry, looked up): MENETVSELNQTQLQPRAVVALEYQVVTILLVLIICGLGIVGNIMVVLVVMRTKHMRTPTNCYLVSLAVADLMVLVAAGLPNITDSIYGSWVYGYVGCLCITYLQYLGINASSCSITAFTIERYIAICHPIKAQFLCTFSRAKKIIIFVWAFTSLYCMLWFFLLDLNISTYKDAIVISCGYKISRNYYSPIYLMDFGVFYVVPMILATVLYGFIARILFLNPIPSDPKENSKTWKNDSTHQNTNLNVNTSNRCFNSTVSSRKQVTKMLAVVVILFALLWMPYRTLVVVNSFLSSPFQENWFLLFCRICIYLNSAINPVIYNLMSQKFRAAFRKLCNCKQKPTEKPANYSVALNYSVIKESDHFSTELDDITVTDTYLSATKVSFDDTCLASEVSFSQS
Compound,Potency [1],outcome [2],outcome [3],outcome [4],Potency [5],Potency [6],Potency [7],Potency [8],Potency [9],activation [10],Potency [11],viability change [11],outcome [12],outcome [13],Potency [14],Potency [15],Potency [16],Potency [17],outcome [18],Potency [19]
NNC(N)=O,inactive,inactive,inactive,inactive,inactive,inactive,inactive,inactive,inactive,0.625% (inactive),inactive,-0.697%,inactive,inactive,inactive,inactive,inactive,inactive,inactive,–
CC(C)(C)c1cc(C=C(C#N)C#N)cc(C(C)(C)C)c1O,7.94 µM (active),inactive,inactive,inactive,inactive,inactive,–,inactive,2.31 µM (active),0.125% (inactive),–,–,inactive,inactive,–,inactive,inactive,inactive,–,–
CC(N)c1cccc(Cl)c1Cl (stereo not given),inactive,inactive,inactive,inactive,inactive,inactive,inactive,inactive,inactive,-0.188% (inactive),inactive,5.17%,inactive,inactive,–,inactive,inactive,inactive,inactive,–
C=CCN1CCC23c4c5ccc(O)c4O[C@H]2C(=O)CC[C@@]3(O)C1C5 (stereo not given in full),inactive,inactive,inactive,–,inactive,inactive,inactive,inactive,inactive,–,inactive,2.4%,inactive,inactive,–,inactive,inactive,inactive,inactive,inactive
Cc1c2ccncc2c(C)c2c1[nH]c1ccccc12,50.1 µM (active),inactive,inactive,inactive,10 µM (active),inactive,inactive,inactive,16.4 µM (active),28.2% (inactive),–,–,inactive,inactive,–,inactive,inactive,inactive,inactive,–
CN(C(=O)Cc1ccc(Cl)c(Cl)c1)C(CN1CCCC1)c1cccc(OCC(=O)O)c1 (stereo not given),inactive,inactive,inactive,inactive,inactive,inactive,inactive,inactive,inactive,0.25% (inactive),inactive,-6.12%,inactive,inactive,inactive,inactive,inactive,inactive,–,–
O=[N+]([O-])c1cc(O)c(O)c([N+](=O)[O-])c1,inactive,inactive,inactive,inactive,inactive,inactive,inactive,inactive,inactive,-0.438% (inactive),–,–,inactive,inactive,–,inactive,inactive,inactive,inactive,–
CP(=O)(O)C1=CCNCC1,inactive,inactive,inactive,inactive,inactive,inactive,inactive,inactive,inactive,0.188% (inactive),inactive,-3.56%,inactive,inactive,inactive,inactive,inactive,inactive,inactive,–
C[C@]12Cc3cn4c(nc3C=C1CCC1C2CC[C@@]2(C)[C@H]1CC[C@@]2(O)C#N)nc1ccccc14 (stereo not given in full),inactive,inactive,inactive,inactive,inactive,inactive,inactive,inactive,7.3 µM (active),-4.5% (inactive),13 µM (active),-1.99%,inactive,inactive,23.1 µM (active),inactive,inactive,inactive,–,–
CCCN(CCC)C1CCc2cccc(O)c2C1 (stereo not given),inactive,inactive,inactive,inactive,inactive,inactive,inactive,inactive,inactive,1.12% (inactive),inactive,4.06%,inactive,inactive,inactive,–,inactive,inactive,inactive,–
CC(C)(C)c1o[nH]c(=O)c1CC(N)C(=O)O (stereo not given),inactive,inactive,inactive,inactive,inactive,inactive,inactive,inactive,inactive,0.625% (inactive),inactive,8%,inactive,inactive,inactive,inactive,inactive,inactive,inactive,–
C[N+](C)(C)CC#CCOC(=O)Nc1cccc(Cl)c1,inactive,inactive,inactive,inactive,inactive,inactive,inactive,inactive,inactive,0.875% (inactive),inactive,-2.28%,inactive,inactive,–,inactive,inactive,inactive,inactive,–
N[C@@]1(C(=O)O)CC[C@@H](C(=O)O)C1,inactive,inactive,inactive,inactive,inactive,inactive,inactive,inactive,inactive,-0.25% (inactive),inactive,4.39%,inactive,inactive,inactive,inactive,inactive,inactive,–,–
NC(C(=O)O)c1cc(=O)[nH]o1 (stereo not given),inactive,inactive,inactive,inactive,inactive,inactive,inactive,inactive,inactive,0.688% (inactive),inactive,-7.19%,inactive,inactive,inactive,inactive,inactive,inactive,–,–
O=C1CC[C@@]2(O)C3Cc4ccc(O)c5c4C2(CCN3CC2CC2)[C@H]1O5 (stereo not given in full),inactive,inactive,inactive,inactive,inactive,inactive,inactive,inactive,inactive,1.31% (inactive),inactive,-12.7%,inactive,inactive,–,inactive,inactive,inactive,inactive,inactive
